ChEMBL document CHEMBL1961873, “Compounds: GSK PKIS; Assays: Nanosyn kinase panel” (2012)

Legend:
[1] = biological target: 5'-AMP-activated protein kinase catalytic subunit alpha-2 (Homo sapiens) (UniProt P54646); conditions: at 1 µM
[2] = biological target: T1, NUAK family SNF1-like kinase 1 (Homo sapiens) (UniProt O60285); conditions: at 0.1 µM
T1 sequence (whole entry): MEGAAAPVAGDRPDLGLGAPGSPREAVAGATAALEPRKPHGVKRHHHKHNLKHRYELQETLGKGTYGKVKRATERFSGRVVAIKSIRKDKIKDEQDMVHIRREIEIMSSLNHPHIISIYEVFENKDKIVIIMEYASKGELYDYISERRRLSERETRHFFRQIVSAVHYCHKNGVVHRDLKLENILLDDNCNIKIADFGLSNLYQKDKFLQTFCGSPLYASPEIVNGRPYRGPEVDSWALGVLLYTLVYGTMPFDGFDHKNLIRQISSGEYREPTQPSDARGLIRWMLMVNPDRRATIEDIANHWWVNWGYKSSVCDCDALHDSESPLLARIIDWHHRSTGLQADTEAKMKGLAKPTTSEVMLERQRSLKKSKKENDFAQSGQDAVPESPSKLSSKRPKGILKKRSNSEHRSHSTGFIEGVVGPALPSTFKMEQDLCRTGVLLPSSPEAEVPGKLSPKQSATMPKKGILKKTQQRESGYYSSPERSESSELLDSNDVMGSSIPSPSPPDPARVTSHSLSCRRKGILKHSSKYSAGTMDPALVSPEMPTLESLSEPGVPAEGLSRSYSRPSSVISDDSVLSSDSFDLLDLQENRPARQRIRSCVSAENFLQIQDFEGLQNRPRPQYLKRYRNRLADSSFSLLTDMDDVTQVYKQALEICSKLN

[3] = biological target: T1, NUAK family SNF1-like kinase 1 (Homo sapiens); conditions: at 1 µM
[4] = biological target: T2, Serine/threonine-protein kinase BRSK1 (Homo sapiens) (UniProt Q8TDC3); conditions: at 0.1 µM
T2 sequence (whole entry): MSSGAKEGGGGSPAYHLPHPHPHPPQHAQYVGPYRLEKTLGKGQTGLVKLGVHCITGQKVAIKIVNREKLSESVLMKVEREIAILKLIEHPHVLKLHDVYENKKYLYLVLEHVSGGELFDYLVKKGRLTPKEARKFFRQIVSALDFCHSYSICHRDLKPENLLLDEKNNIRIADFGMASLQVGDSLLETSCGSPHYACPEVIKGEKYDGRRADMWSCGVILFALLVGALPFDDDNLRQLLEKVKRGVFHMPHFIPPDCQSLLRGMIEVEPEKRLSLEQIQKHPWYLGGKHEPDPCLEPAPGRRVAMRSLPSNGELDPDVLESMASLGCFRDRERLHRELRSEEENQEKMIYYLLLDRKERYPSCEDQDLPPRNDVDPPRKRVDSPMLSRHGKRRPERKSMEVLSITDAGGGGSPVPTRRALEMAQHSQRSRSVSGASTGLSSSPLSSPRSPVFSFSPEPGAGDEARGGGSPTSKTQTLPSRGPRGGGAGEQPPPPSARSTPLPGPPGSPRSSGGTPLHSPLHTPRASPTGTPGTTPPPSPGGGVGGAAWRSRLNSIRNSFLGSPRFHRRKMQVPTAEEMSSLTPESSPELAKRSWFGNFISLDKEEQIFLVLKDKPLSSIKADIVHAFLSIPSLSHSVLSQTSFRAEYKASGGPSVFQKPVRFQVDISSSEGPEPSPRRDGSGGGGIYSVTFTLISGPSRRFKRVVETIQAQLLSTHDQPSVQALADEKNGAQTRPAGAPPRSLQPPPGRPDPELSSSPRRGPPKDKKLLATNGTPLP

[5] = biological target: T2, Serine/threonine-protein kinase BRSK1 (Homo sapiens); conditions: at 1 µM
[6] = biological target: T3, Serine/threonine-protein kinase BRSK2 (Homo sapiens) (UniProt Q8IWQ3); conditions: at 0.1 µM
T3 sequence (whole entry): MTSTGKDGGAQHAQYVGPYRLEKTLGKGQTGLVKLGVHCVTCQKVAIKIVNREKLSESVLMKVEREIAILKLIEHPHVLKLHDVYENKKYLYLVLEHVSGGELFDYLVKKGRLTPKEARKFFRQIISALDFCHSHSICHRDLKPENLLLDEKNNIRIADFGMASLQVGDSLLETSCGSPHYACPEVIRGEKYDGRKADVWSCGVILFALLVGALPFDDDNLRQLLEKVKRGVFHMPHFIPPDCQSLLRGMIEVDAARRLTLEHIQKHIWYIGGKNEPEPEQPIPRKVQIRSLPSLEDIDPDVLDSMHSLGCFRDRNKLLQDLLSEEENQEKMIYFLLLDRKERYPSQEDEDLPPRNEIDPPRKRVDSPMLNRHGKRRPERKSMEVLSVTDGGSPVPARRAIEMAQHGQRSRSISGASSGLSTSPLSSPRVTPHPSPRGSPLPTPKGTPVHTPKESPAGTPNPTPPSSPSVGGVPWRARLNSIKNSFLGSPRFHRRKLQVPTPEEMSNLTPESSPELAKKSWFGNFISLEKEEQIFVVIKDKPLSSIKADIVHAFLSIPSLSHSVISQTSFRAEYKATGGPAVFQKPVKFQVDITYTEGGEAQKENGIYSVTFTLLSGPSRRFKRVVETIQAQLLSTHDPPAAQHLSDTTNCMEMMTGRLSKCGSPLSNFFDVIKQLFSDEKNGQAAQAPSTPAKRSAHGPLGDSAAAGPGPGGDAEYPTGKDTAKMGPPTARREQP

[7] = biological target: T3, Serine/threonine-protein kinase BRSK2 (Homo sapiens); conditions: at 1 µM
[8] = biological target: Calcium/calmodulin-dependent protein kinase type 1D (Homo sapiens) (UniProt Q8IU85); conditions: at 0.1 µM
[9] = biological target: Calcium/calmodulin-dependent protein kinase type 1D (Homo sapiens) (UniProt Q8IU85); conditions: at 1 µM
[10] = biological target: Calcium/calmodulin-dependent protein kinase type II subunit alpha (Homo sapiens) (UniProt Q9UQM7); conditions: at 0.1 µM
[11] = biological target: Calcium/calmodulin-dependent protein kinase type II subunit alpha (Homo sapiens) (UniProt Q9UQM7); conditions: at 1 µM
[12] = biological target: Calcium/calmodulin-dependent protein kinase type II subunit delta (Homo sapiens) (UniProt Q13557); conditions: at 0.1 µM
[13] = biological target: Calcium/calmodulin-dependent protein kinase type II subunit delta (Homo sapiens) (UniProt Q13557); conditions: at 1 µM
[14] = biological target: T4, Calcium/calmodulin-dependent protein kinase type IV (Homo sapiens) (UniProt Q16566); conditions: at 0.1 µM
T4 sequence (whole entry): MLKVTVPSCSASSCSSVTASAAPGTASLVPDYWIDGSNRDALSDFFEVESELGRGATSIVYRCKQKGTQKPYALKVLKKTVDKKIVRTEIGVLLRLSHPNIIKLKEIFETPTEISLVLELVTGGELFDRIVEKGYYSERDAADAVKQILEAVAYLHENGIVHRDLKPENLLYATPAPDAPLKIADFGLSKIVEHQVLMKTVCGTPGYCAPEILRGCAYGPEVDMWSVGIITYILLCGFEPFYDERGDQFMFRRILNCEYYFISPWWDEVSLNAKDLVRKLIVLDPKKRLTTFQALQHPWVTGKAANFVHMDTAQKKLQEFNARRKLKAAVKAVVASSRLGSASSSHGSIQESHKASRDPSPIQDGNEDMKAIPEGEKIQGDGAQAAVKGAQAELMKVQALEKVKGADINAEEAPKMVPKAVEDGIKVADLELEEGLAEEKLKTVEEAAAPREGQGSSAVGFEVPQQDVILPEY

[15] = biological target: T4, Calcium/calmodulin-dependent protein kinase type IV (Homo sapiens); conditions: at 1 µM
[16] = biological target: T5, Serine/threonine-protein kinase Chk1 (Homo sapiens) (UniProt O14757); conditions: at 0.1 µM
T5 sequence (whole entry): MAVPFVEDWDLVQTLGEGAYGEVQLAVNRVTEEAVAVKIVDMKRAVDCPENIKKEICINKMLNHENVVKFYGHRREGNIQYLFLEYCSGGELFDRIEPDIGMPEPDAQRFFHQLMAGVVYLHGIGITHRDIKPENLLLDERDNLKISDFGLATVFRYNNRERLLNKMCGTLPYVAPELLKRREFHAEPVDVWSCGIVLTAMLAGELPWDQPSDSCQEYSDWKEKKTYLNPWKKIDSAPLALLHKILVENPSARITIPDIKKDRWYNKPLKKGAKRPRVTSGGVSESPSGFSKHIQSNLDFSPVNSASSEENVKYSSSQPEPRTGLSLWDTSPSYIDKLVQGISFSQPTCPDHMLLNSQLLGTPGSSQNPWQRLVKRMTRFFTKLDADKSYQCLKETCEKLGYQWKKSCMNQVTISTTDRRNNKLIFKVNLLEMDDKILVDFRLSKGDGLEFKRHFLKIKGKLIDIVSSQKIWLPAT

[17] = biological target: T5, Serine/threonine-protein kinase Chk1 (Homo sapiens); conditions: at 1 µM
[18] = biological target: Serine/threonine-protein kinase Chk2 (Homo sapiens) (UniProt O96017); conditions: at 0.1 µM
[19] = biological target: Serine/threonine-protein kinase Chk2 (Homo sapiens) (UniProt O96017); conditions: at 1 µM
[20] = biological target: Death-associated protein kinase 1 (Homo sapiens) (UniProt P53355); conditions: at 0.1 µM;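 also: reported figure is the mean inhibition of DAPK1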
Chain of Death-associated protein kinase 1 (Homo sapiens) (P53355 whole entry, looked up): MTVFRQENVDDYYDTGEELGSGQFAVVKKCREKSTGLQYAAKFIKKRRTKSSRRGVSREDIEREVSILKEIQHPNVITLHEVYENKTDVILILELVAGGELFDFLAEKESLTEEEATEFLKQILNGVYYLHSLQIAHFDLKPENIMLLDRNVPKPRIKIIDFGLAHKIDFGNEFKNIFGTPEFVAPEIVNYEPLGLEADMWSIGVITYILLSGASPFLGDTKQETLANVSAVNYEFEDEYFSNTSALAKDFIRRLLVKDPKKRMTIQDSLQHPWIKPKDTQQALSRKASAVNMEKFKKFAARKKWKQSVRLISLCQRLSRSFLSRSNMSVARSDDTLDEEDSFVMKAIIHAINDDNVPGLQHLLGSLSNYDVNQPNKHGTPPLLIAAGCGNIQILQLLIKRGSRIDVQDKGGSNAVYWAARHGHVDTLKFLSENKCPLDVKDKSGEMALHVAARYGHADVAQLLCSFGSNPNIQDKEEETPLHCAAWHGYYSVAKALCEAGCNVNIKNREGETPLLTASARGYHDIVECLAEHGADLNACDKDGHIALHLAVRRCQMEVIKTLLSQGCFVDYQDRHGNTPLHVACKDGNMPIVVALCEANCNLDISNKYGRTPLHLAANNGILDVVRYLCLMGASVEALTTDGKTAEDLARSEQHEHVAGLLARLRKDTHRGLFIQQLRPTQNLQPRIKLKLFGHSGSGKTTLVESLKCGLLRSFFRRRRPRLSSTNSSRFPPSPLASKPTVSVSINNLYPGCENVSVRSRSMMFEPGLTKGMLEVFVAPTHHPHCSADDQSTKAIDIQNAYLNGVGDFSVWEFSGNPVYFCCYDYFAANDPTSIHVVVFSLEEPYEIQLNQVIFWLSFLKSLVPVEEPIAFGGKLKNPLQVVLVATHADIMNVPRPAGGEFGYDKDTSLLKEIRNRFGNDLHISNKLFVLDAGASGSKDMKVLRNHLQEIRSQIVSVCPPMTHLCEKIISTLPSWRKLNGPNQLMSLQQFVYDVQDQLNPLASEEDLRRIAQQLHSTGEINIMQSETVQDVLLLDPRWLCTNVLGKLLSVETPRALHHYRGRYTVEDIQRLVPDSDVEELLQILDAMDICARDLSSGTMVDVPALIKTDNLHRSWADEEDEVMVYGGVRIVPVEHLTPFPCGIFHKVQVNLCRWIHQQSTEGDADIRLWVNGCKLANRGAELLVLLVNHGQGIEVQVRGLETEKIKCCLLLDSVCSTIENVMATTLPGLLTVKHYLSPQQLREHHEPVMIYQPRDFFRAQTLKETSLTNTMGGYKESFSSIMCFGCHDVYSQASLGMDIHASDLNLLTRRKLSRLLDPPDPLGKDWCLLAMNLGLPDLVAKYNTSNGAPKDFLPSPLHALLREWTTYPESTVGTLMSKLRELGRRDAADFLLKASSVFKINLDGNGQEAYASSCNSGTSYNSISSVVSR

Chain of 5'-AMP-activated protein kinase catalytic subunit alpha-2 (Homo sapiens) (P54646 whole entry, looked up): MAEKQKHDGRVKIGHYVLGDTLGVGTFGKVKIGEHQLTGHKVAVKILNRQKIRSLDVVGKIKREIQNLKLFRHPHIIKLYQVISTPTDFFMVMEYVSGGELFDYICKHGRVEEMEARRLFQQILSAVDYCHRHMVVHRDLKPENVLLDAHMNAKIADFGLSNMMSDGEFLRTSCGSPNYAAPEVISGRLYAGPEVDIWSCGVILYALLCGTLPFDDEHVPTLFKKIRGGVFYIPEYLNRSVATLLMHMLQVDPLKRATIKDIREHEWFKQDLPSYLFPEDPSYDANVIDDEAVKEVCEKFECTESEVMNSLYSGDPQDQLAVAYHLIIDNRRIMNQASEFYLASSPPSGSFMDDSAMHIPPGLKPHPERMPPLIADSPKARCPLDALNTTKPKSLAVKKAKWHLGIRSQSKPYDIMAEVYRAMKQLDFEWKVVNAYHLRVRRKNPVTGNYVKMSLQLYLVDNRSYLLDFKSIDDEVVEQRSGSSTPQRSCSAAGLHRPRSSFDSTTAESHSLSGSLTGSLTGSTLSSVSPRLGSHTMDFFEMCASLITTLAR
Chain of Serine/threonine-protein kinase Chk2 (Homo sapiens) (O96017 whole entry): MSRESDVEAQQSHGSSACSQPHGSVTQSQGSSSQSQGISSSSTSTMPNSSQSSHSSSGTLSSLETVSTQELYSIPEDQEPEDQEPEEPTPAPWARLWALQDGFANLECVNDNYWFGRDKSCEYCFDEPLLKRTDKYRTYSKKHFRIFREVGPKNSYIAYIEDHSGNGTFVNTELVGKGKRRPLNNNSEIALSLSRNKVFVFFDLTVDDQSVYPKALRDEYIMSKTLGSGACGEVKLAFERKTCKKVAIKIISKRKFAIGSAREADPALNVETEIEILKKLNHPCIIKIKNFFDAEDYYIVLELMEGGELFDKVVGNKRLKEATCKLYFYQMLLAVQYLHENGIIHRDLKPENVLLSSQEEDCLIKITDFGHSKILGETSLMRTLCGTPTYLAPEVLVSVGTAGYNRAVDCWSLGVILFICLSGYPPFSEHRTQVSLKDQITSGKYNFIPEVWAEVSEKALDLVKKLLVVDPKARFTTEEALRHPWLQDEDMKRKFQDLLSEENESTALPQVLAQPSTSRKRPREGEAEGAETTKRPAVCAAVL
Chain of Calcium/calmodulin-dependent protein kinase type II subunit alpha (Homo sapiens) (Q9UQM7 whole entry): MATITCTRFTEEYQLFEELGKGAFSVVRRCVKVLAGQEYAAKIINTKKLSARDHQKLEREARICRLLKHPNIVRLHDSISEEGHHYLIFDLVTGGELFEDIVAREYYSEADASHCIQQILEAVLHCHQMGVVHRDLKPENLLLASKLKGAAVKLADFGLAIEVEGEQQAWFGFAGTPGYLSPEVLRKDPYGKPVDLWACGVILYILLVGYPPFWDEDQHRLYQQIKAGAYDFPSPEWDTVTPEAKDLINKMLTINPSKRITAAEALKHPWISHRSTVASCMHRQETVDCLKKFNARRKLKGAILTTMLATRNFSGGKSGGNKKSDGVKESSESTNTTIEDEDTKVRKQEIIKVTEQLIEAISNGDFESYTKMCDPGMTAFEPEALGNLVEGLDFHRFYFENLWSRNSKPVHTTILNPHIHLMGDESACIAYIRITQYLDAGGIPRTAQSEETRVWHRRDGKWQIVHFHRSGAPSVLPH
Chain of Calcium/calmodulin-dependent protein kinase type 1D (Homo sapiens) (Q8IU85 whole entry, looked up): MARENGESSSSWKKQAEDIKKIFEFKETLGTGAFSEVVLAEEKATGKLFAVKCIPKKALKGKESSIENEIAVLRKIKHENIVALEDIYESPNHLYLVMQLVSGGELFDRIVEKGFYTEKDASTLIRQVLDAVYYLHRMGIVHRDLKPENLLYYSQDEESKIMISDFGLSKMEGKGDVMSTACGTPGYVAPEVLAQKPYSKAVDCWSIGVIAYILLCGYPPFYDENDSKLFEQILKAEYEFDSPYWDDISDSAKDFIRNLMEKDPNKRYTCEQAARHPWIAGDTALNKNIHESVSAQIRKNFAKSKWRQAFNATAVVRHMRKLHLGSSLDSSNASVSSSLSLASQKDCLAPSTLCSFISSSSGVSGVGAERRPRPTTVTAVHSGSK
Chain of Calcium/calmodulin-dependent protein kinase type II subunit delta (Homo sapiens) (Q13557 whole entry): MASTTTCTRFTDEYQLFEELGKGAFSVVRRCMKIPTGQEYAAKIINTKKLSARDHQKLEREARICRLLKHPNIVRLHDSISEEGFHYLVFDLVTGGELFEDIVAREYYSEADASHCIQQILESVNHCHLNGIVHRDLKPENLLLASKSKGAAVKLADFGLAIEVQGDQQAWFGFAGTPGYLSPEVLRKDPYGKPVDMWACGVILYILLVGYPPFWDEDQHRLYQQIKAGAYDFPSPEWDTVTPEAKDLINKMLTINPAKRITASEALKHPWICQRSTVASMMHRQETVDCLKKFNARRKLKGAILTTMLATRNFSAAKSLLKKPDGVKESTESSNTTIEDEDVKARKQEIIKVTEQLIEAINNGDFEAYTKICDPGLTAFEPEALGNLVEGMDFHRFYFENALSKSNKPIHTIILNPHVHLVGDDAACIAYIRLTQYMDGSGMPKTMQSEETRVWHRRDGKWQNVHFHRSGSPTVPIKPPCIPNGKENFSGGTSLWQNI

Structure (SMILES) | inhibition [1] [%] | inhibition [2] [%] | inhibition [3] [%] | inhibition [4] [%] | inhibition [5] [%] | inhibition [6] [%] | inhibition [7] [%] | inhibition [8] [%] | inhibition [9] [%] | inhibition [10] [%] | inhibition [11] [%] | inhibition [12] [%] | inhibition [13] [%] | inhibition [14] [%] | inhibition [15] [%] | inhibition [16] [%] | inhibition [17] [%] | inhibition [18] [%] | inhibition [19] [%] | inhibition [20] [%]
CCn1c(-c2nonc2N)nc2cncc(C(=O)N3CC[C@H](N)C3)c21 | 6.01 | 0.02 | 0.59 | 1.37 | 2.48 | 0.94 | 6.07 | 1.79 | 0.54 | 3.71 | 3.64 | 4.1 | 4.33 | 1.7 | -0.55 | 4.56 | 6.37 | 1.1 | 1.86 | 5.74
Cc1ccc(C(=O)NC2CCCCC2)cc1-c1ccc(C(=O)NCC2CC2)cc1 | 1.51 | 2.83 | 2.62 | 2.63 | 0.64 | 1.87 | -1.13 | 3.13 | 2.73 | 4.8 | 4.57 | 4.88 | 2.35 | 3.22 | 3.67 | 6.06 | 5.14 | 1.33 | 1.29 | 3.76
COC(=O)Nc1nc2cc(Oc3cccc(NC(=O)Nc4cc(C(F)(F)F)ccc4F)c3)ccc2[nH]1 | 3.68 | 0.14 | -3.14 | 1.74 | 1.87 | 1.38 | 2.1 | 0.54 | 4.96 | 0.56 | 0.78 | 0.53 | 0.94 | 1.37 | 0.22 | -2.61 | -1.51 | -0.85 | 0.45 | 0.43
c1cnn2ncc(-c3ccnc(Nc4ccc5c(c4)OCCO5)n3)c2c1 | 12.6 | 52.8 | 83.2 | 0.46 | 6.78 | 2.51 | 9.28 | 1.5 | 5.85 | 5.45 | 15.3 | 7.61 | 35.7 | 0.39 | 1.89 | 0.16 | 6.81 | 2.96 | 9.21 | 3.38
COc1cc(C)c(NC(=O)CN(C)C)cc1Nc1nc(Nc2cccc(F)c2C(N)=O)c2cc[nH]c2n1 | 4.27 | -0.32 | 4.12 | 1.09 | 0.73 | 0.37 | -2.24 | 2.17 | 16.7 | 3.26 | 8.59 | 4.57 | 14.2 | 9.62 | 40 | -4.03 | -1.09 | 40.2 | 76.2 | 1.58
CCCN1CCC=C(c2ccc(Nc3nc(Nc4ccccc4C(N)=O)c4cc[nH]c4n3)c(C)c2)C1 | 14.5 | 48.4 | 69.8 | 3.51 | 4.05 | 2.36 | 6.53 | 1.21 | 12.8 | 3.75 | 8.19 | 5.36 | 20.6 | -0.28 | 9.19 | 1.09 | 8.05 | 13.1 | 51.3 | 6.81
